# This is a sample that favours compounds with a hit; in the whole collection about 1.2% have one here.
# BRCA1 expr up – BRCA1 expression activation; 1.1% of 380,000 active; AID 624202; MCF7-BRCA1-FFLuc reporter, luminescence, 48 h; response scale: scaled: vehicle 0%, 10 µM genistein 100%; Potency, µM (doses to about 46.1 µM), inactives show top-dose activation, usual class: activators; also: potency is read from the fitted curve at half-maximal effect; nearly all actives have a fitted effect of over 80% in size
#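 Quantitative HTS in MCF7 cells stably reporting BRCA1 expression via firefly luciferase. Compound treatment lasts 48 h at 37 °C in phenol-red free MEM. Activation is expressed relative to genistein at 10 microM and DMSO.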
# ASM inhibitor – human S-ASM enzyme inhibition; placental ASM, HMU-PC fluorogenic substrate, 60 min; Potency, µM (titrated, usually from 57.5 µM), without a hit: at the highest dose activity change, negative = inhibition, most hits filed as inhibitors; 0.006% of 340,000 active; also: potency is read from the fitted curve at half-maximal effect
#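 Human placenta-derived ASM enzyme was preincubated with compound for 10 minutes at room temperature, then given fluorogenic substrate HMU-PC0 (9 uM final) for 60 minutes at 37 °C; a pH 10 stop preceded fluorescence reading at Ex 386/Em 447 nm.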
# TSHR antagonist – blocks TSH signaling through the human TSH receptor; P16473; TSHR-expressing cells, TSH-stimulated cAMP HTRF, 2 h; hits give low values; activity change, negative = inhibition, % at 11.5 µM; 0.2% of 330,000 active; AID 504810;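 active = activity change below a set negative limit, meaning inhibition stronger than a set level, cut at about -70% in these data; inconclusive = activity change between two set negative limits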; also: % is scaled to controls: 0 for no effect and ±100 for the full control effect
#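 Inhibition of cAMP made by TSHR-expressing cells under TSH stimulation (4nM final, EC80; 2 h, 37 deg C) is quantified with a one-step lysis HTRF kit, anti-cAMP cryptate versus cAMP-d2.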
# Anesthetic bind – binds horse apoferritin like a general anesthetic; Potency, µM (highest dose often 77.5 µM), without a hit: top-dose activity change, negative = displacement, hits mostly inhibitors; AID 485281; apoferritin/1-aminoanthracene competitive binding, fluorescence; P02791; 0.074% of 350,000 active; also: potency is read from the fitted curve at half-maximal effect; % is scaled to controls: 0 for no effect and ±100 for the full control effect; nearly all actives have a fitted effect of over 20% in size
# Target sequence (P02791 2-175 limits assumed): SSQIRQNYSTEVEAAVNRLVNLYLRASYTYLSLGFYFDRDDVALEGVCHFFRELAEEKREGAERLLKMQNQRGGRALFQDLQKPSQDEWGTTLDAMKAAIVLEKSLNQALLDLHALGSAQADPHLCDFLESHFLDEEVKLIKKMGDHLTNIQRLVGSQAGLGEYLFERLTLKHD
#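 Horse-spleen apoferritin (10 uM) in 50% saturated 1-aminoanthracene in PBS was incubated 10 min at room temperature with compound. Fluorescence (ex 380, em 535 nm) was normalized to free and bound 1-AMA, with concentration-response fitted by a four-parameter Hill equation.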
# TSG101-PTAP inh – blocks PTAP/TSG101 interaction to inhibit HIV-1 budding; Potency, µM (top dose mostly 115 µM), for inactives: at the highest dose activity change, negative = inhibition, actives largely listed as inhibitors; 340,000 tested, under 10 active; Fluorescence polarization, FITC-PTAP peptide / Tsg101 binding; Q99816; active = well fitted inhibition curve with a large enough effect in the main read-out, with a control signal flat, not every such curve was filed as active; inconclusive = small, poorly fitted or top-dose-only effect, or effect the other way, or a change in a side signal; inactive = no such curve, though single readings can be large or run the other way; also: potency is read from the fitted curve at half-maximal effect; % of control where 0% means no effect
# Target sequence (Q99816 whole entry, looked up): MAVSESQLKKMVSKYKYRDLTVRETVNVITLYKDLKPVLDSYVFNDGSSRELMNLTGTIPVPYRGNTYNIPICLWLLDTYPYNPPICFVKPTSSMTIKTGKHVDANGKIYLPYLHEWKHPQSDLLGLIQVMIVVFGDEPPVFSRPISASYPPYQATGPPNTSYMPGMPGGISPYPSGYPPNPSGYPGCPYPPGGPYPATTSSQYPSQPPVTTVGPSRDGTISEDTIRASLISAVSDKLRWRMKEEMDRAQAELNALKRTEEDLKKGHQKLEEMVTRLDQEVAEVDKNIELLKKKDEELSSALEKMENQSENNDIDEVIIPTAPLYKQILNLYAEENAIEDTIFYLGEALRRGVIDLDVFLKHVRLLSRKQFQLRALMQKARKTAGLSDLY
#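 Fluorescence polarization binding of Tsg101 binding domain (10 uM final) to FITC-labeled PTAP peptide (50 nM final) in HEPES pH 7.5 buffer with NaCl, Tween 20, EDTA, TCEP. Compounds added before peptide; binding 20 min at RT.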
# * = called active by the depositor; i = inactive; ? = inconclusive; . = no result shown; [ ] = remark or other dose. Unless noted, calls follow the shape of the dose curve; as a rule, active = well fitted curve in the direction sought with a large enough effect; inconclusive = small, poorly fitted or top-dose-only effect, or another doubt; inactive = no such curve, though single readings can be large; an effect the other way counts as inactive or inconclusive.
SMILES,BRCA1 expr up,ASM inhibitor,TSHR antagonist,Anesthetic bind,TSG101-PTAP inh
COc1ccc(C(CC(=O)c2ccccc2)S(=O)(=O)c2ccc(C)cc2)cc1 (stereo not given),10µM*,12%,5,-8%,-4%
O=C(Nc1cccnc1Cl)c1cnn2c1NC(=C1CC1)C=C2C(F)F,4%,.,.,.,.
CC(C)Cn1c(-c2csc3c2CCCC3)n[nH]c1=S,-14%,-2%,-82*,?,-1%
O=C(CNC(=O)c1ccccc1F)Nc1ccc2c(c1)CCC2,4µM*,1%,-3,.,-7%
O=C(Nc1ccccc1Cl)NC1CCCCCCC1,14µM*,-23%,-5,?,-4%
O=C1NC(Cc2c[nH]c3ccccc23)C(=O)N1Cc1ccccc1 (stereo not given),-13%,0%,-10,-2%,2%
Cc1ccc(-n2c(C)nn(CCOc3ccccc3)c2=O)cc1,6.3µM*,5%,2,-15%,-7%
CC1OC(OCC2OC(Oc3cc(O)c4c(c3)OC(c3ccc(O)cc3)CC4=O)C(O)C(O)C2O)C(O)C(O)C1O (stereo not given),.,.,.,5%,.
CCCNC(=O)c1cc(-c2ccc(Br)cc2)on1,1.8µM*,6%,-13,-6%,0%
Cc1cc2[nH]c(=O)c(=O)[nH]c2cc1S(=O)(=O)N1CCN(c2cccc(C)c2C)CC1,0%,?,16,-16%,1%
COc1cc2ncnc(N3CCN(C(=O)Nc4ccc(Oc5ccccc5)cc4)CC3)c2cc1OC,-14%,.,.,.,.
CCc1nnc(NC(=O)c2ccc(COc3ccc(C)cc3)o2)s1,5µM*,-3%,-14,6%,-4%
COC(c1ccccc1)c1nnc(CCC(=O)N(C)CCOc2ccccc2)o1 (stereo not given),?,6%,-7,-7%,-4%
Fc1ccccc1CSc1nnc(-c2ccccc2)o1,4µM*,0%,-3,?,-2%
Cc1ccc(S(=O)(=O)N(C)c2ccc(C(=O)Nc3ccccn3)cc2)cc1,-8%,-1%,1,.,0%
COC(=O)c1ccccc1NC(=O)c1sc(Cl)nc1C,-33%,-1%,11,-7%,1%
CN(C)S(=O)(=O)c1ccc(C(=O)Nc2ccccn2)cc1,14µM*,2%,11,-10%,-4%
O=C(CCCOc1ccc(Cl)cc1Cl)Nc1ccccc1C(=O)O,6.3µM*,14%,-10,-1%,0%
O=C(O)CCc1ccc(-c2ccccc2)n1-c1cccc(C(=O)O)c1,13µM*,14%,13,3%,0%
COc1ccc(-c2nnc(SCC(=O)c3cccs3)o2)cc1,7.1µM*,4%,-11,?,0%
CNc1cc(C(=O)O)nc2ccccc12,-61%,.,.,.,.
COc1ccc(NC(=O)CSc2nc3[nH]c(=O)[nH]c(=O)c3s2)cc1OC,-10%,-1%,-73*,-8%,-1%
CS(=O)(=O)N(CC(=O)N1CCOCC1)c1cccc(F)c1,1%,2%,-93*,0%,-4%
C/C=C(\C=C\[C@@H](C)C/C=C/CC/C=C/C=C\C[C@@H](OC)/C(C)=C\C=C(C)C)CC(=O)O,.,.,.,13%,.
CC12C=C(/C=C/CCc3ccco3)C(C)(C1)C(CCc1ccco1)CC2=O (stereo not given),.,.,.,-10%[15.3 µM],.
SMILES,BRCA1 expr up,ASM inhibitor,TSHR antagonist,Anesthetic bind,TSG101-PTAP inh
Cc1ccc(Nc2nc(N)nc(CSC(=S)N3CCOCC3)n2)cc1,5µM*,-4%,-7,-13%,-4%
CSCC[C@H](NC(=O)CN)C(=O)N[C@@H](CC(=O)O)C(=O)N[C@@H](CO)C(=O)N[C@@H](CC(C)C)C(=O)N[C@@H](C)C(=O)N[C@@H](Cc1ccccc1)C(=O)N[C@@H](CO)C(=O)NCC(=O)NCC(=O)N[C@@H](CC(C)C)C(N)=O,.,.,.,-8%,.
NCCCN(Cc1ccc(Cl)c(Cl)c1)c1ccc(Br)cn1,-61%,.,.,.,.
Cc1ccc(-c2cc3ncc(C#N)c(N)n3n2)cc1,8.9µM*,5%,31,3%,-8%
Cc1nnc(NC(=O)CSc2cn(CCNC(=O)c3ccccc3)c3ccccc23)s1,32%,2%,-2,-14%,-10%
CC1(C(=O)OCC(=O)c2c[nH]c3ccccc23)CC1(Cl)Cl (stereo not given),8.9µM*,-1%,-22,?,-3%
CC1CCC/C(=N\NC(=O)Nc2ccccc2)C1 (stereo not given),59%,0%,0,2%,0%
COC(=O)C1=C(C)NC(C)=C(C(=O)NCCCN2CCC(c3ccccc3)(c3ccccc3)CC2)C1c1ccc([N+](=O)[O-])cc1 (stereo not given),.,.,.,-22%,.
Cc1ccc(OCc2ccc(C(=O)Nc3ccc(S(N)(=O)=O)cc3)o2)cc1,10µM*,1%,4,-2%,-1%
c1ccc(-c2nc3ccccc3s2)nc1,8.9µM*,7%,-1,-19%,-4%
O=C(Nc1ccccc1)c1ccn[nH]1,7.1µM*,0%,-5,-13%,-13%
COc1cccc(C(=O)NC2=NCCS2)c1OC,13µM*,-1%,14,0%,-4%
Cc1cc(NC(=O)c2cc(C)on2)no1,19%,-2%,-1,4%,-7%
Cc1ccc(CNC(=O)NCc2ccccc2)cc1,49%,4%,10,-8%,-1%
COc1ccc(C2CC2C(=O)c2ccccn2)cc1 (stereo not given),8.9µM*,1%,1,-16%,-6%
COc1ccc(N=Nc2c(N)nn(C)c2N)cc1,2.5µM*,-15%,.,.,0%
c1coc(CNc2ncnc3c2nc2n3CCCC2)c1,1%,.,.,.,.
N#CCCn1cc(CNCc2cccnc2)c(-c2ccccc2)n1,3%,.,.,.,.
CC1CCN(C(=O)CN(c2cccc(F)c2)S(C)(=O)=O)CC1,5%,-2%,16,-4%,0%
Cc1cccc(CS(=O)(=O)c2ncc(Cl)c(C(=O)Nc3nnc(C(C)C)s3)n2)c1,-33%,-4%,-74*,3%,3%
CCCOc1ccc(-c2csc(N)n2)cc1[N+](=O)[O-],7.9µM*,-6%,16,-9%,0%
O=C(CSc1ncccn1)Nc1ccc2c(c1)OCO2,50%,-4%,10,.,-2%
CC(C)(C)OC(=O)NCCCCCc1cn([C@@H](CO)C(=O)NCCCCCCCCCCC(=O)N2CCN(C(=O)OC(C)(C)C)CC2)nn1,-48%,0%,-95*,.,-9%
Cc1ccc(-c2noc(CN3CCCCC3)n2)cc1,2.5µM*,3%,2,-17%,-8%
O=C(Cc1ccccc1)Nc1ccc(N2CCCC2)cc1,17%,-13%,6,-17%,-6%
Cc1ccc2nc(SCn3nnc4ccccc4c3=O)[nH]c2c1,?,0%,-1,-8%,2%
CCOc1ccc(C2=Nn3c(CC)nnc3SC2)cc1,-35%,11%,-1,.,-8%
Cc1ccc(SCC(=O)Nc2ccc(-c3nc4ccccc4[nH]3)cc2)cc1,3.5µM*,.,-3,36%,-4%

# High-throughput results from PubChem BioAssay.
